Common to all, as to assay: PBM; 200 nM protein, PBS
Common to all, as to conditions: dsDNA, one strand shown

Experiment [1] deals with HOXB9 (Homo sapiens, UniProt P17482 171-250, T197M).
The target of experiment [2] is HOXB6 (Homo sapiens, UniProt P17509 132-218, K202E).
Experiment [3] deals with HOXB9 (Homo sapiens, UniProt P17482 171-250).
Experiment [4] concerns the target T1, NKX2-6 (Homo sapiens, UniProt A6NCS4 118-204, R150C).
T1 sequence: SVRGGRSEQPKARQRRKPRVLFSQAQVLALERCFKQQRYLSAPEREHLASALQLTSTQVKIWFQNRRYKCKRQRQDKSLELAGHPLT

Experiment [5] has as its target HOXB9 (Homo sapiens, UniProt P17482 171-250, R186Q).
Experiment [6] has as its target HOXB6 (Homo sapiens, UniProt P17509 132-218).
Experiment [7] has as its target HOXD13 (Homo sapiens, UniProt P35453 263-343, T313R).
Experiment [8] concerns the target HOXD13 (Homo sapiens, UniProt P35453 263-343).
Experiment [9] deals with HOXD13 (Homo sapiens, UniProt P35453 263-343, T313A).
Experiment [10] has as its target NKX3-2 (Homo sapiens, UniProt P78367 192-278, P234S).
Experiment [11] deals with NKX3-2 (Homo sapiens, UniProt P78367 192-278).
Experiment [12] addresses PITX2 (Homo sapiens, UniProt Q99697 72-157).
Experiment [13] deals with MSX2 (Homo sapiens, UniProt P35548 130-214, R199I).
The target of experiment [14] is MSX2 (Homo sapiens, UniProt P35548 130-214).
The target in experiment [15] is PROP1 (Homo sapiens, UniProt O75360 56-141).
Experiment [16] deals with PROP1 (Homo sapiens, UniProt O75360 56-141, R99H).
Experiment [17] deals with PROP1 (Homo sapiens, UniProt O75360 56-141, F88S).
Experiment [18] deals with MSX2 (Homo sapiens, UniProt P35548 130-214, F161Y).
The target of experiment [19] is HOXA2 (Homo sapiens, UniProt O43364 129-215, R185T).
The target of experiment [20] is HOXA2 (Homo sapiens, UniProt O43364 129-215, R185K).
Experiment [21] has as its target VAX1 (Homo sapiens, UniProt Q5SQQ9 86-172).
The target of experiment [22] is VAX1 (Homo sapiens, UniProt Q5SQQ9 86-172, T142I).
Experiment [23] concerns the target HOXA2 (Homo sapiens, UniProt O43364 129-215, Y150S).
Experiment [24] has as its target HOXA2 (Homo sapiens, UniProt O43364 129-215).
Experiment [25] concerns the target VAX1 (Homo sapiens, UniProt Q5SQQ9 86-172, K157R).

Chain of MSX2 (Homo sapiens, UniProt P35548 130-214, F161Y) (P35548 130-214 F161Y): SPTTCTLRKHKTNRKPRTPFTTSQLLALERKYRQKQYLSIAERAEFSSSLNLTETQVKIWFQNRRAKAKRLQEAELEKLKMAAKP
Chain of MSX2 (Homo sapiens, UniProt P35548 130-214, R199I) (P35548 130-214 R199I): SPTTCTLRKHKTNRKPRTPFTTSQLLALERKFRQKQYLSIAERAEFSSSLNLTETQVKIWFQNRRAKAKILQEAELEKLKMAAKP
Chain of HOXB9 (Homo sapiens, UniProt P17482 171-250, R186Q) (P17482 171-250 R186Q): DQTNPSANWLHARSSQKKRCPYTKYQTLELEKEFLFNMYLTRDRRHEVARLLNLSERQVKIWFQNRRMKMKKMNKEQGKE
Chain of HOXB9 (Homo sapiens, UniProt P17482 171-250) (P17482 171-250): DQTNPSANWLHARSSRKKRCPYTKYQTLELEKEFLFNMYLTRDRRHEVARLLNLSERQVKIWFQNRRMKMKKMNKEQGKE
Chain of HOXB9 (Homo sapiens, UniProt P17482 171-250, T197M) (P17482 171-250 T197M): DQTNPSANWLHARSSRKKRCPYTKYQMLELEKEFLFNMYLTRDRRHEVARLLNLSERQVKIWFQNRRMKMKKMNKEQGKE
Chain of MSX2 (Homo sapiens, UniProt P35548 130-214) (P35548 130-214): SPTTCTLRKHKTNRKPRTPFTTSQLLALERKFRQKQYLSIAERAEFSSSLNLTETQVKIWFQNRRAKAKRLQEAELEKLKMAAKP
Chain of VAX1 (Homo sapiens, UniProt Q5SQQ9 86-172) (Q5SQQ9 86-172): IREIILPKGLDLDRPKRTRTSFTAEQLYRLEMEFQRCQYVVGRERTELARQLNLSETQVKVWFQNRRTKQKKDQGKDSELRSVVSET
Chain of HOXD13 (Homo sapiens, UniProt P35453 263-343, T313A) (P35453 263-343 T313A): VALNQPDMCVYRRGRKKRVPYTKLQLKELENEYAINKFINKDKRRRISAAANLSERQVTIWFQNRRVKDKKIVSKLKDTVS
Chain of VAX1 (Homo sapiens, UniProt Q5SQQ9 86-172, T142I) (Q5SQQ9 86-172 T142I): as the sequence (Q5SQQ9 86-172) above, with T57I counted along it
Chain of VAX1 (Homo sapiens, UniProt Q5SQQ9 86-172, K157R) (Q5SQQ9 86-172 K157R): as the sequence (Q5SQQ9 86-172) above, with K72R counted along it
Chain of HOXD13 (Homo sapiens, UniProt P35453 263-343) (P35453 263-343): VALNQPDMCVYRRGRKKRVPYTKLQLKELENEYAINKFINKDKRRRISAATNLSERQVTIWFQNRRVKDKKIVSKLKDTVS
Chain of HOXD13 (Homo sapiens, UniProt P35453 263-343, T313R) (P35453 263-343 T313R): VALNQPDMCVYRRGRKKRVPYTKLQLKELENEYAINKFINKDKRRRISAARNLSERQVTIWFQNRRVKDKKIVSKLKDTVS
Chain of HOXA2 (Homo sapiens, UniProt O43364 129-215, R185K) (O43364 129-215 R185K): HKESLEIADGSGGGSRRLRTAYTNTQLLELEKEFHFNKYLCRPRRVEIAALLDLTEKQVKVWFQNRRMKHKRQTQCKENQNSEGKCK
Chain of PROP1 (Homo sapiens, UniProt O75360 56-141) (O75360 56-141): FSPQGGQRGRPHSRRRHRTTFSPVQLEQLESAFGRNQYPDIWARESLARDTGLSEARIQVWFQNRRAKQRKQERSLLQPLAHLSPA
Chain of NKX3-2 (Homo sapiens, UniProt P78367 192-278, P234S) (P78367 192-278 P234S): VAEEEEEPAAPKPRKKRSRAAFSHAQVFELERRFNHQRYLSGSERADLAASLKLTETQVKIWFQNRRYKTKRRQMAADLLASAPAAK
Chain of HOXA2 (Homo sapiens, UniProt O43364 129-215) (O43364 129-215): as the sequence (O43364 129-215 R185K) above, with K57R counted along it
Chain of HOXA2 (Homo sapiens, UniProt O43364 129-215, R185T) (O43364 129-215 R185T): as the sequence (O43364 129-215 R185K) above, with K57T counted along it
Chain of HOXB6 (Homo sapiens, UniProt P17509 132-218, K202E) (P17509 132-218 K202E): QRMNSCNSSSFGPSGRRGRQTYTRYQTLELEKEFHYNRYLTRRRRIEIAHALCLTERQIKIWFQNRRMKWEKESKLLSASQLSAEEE
Chain of PROP1 (Homo sapiens, UniProt O75360 56-141, R99H) (O75360 56-141 R99H): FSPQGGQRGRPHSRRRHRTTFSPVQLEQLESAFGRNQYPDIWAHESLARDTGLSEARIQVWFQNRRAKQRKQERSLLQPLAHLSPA
Chain of HOXA2 (Homo sapiens, UniProt O43364 129-215, Y150S) (O43364 129-215 Y150S): as the sequence (O43364 129-215 R185K) above, with Y22S, K57R counted along it
Chain of HOXB6 (Homo sapiens, UniProt P17509 132-218) (P17509 132-218): as the sequence (P17509 132-218 K202E) above, with E71K counted along it
Chain of NKX3-2 (Homo sapiens, UniProt P78367 192-278) (P78367 192-278): as the sequence (P78367 192-278 P234S) above, with S43P counted along it
Chain of PROP1 (Homo sapiens, UniProt O75360 56-141, F88S) (O75360 56-141 F88S): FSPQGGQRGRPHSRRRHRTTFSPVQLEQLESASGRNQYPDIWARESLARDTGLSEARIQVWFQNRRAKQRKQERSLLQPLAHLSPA

With AGGCCTGG, the binding signal in experiment [1] is 8.45 upbm affinity estimate (log intensity, higher = more binding, comparable within an allelic series); in experiment [2], 8.94 upbm affinity estimate (log intensity, higher = more binding, comparable within an allelic series); in [3], 8.43 upbm affinity estimate (log intensity, higher = more binding, comparable within an allelic series); in experiment [4], 9.48 upbm affinity estimate (log intensity, higher = more binding, comparable within an allelic series); in [5], 8.44 upbm affinity estimate (log intensity, higher = more binding, comparable within an allelic series); in [6] it was 8.97 upbm affinity estimate (log intensity, higher = more binding, comparable within an allelic series).
As to GACATAAA, the binding signal was 9.74 upbm affinity estimate (log intensity, higher = more binding, comparable within an allelic series) in [1]; 11.7 upbm affinity estimate (log intensity, higher = more binding, comparable within an allelic series) in [3]; 11.3 upbm affinity estimate (log intensity, higher = more binding, comparable within an allelic series) in [5].
Take AGCCCCGG: the binding signal is 8.65 upbm affinity estimate (log intensity, higher = more binding, comparable within an allelic series) in experiment [1]; 8.31 upbm affinity estimate (log intensity, higher = more binding, comparable within an allelic series) in experiment [3]; 9.53 upbm affinity estimate (log intensity, higher = more binding, comparable within an allelic series) in [7]; 9.4 upbm affinity estimate (log intensity, higher = more binding, comparable within an allelic series) in experiment [8]; 9.76 upbm affinity estimate (log intensity, higher = more binding, comparable within an allelic series) in experiment [9]; 8.53 upbm affinity estimate (log intensity, higher = more binding, comparable within an allelic series) in [5]. In addition, the binding signal in experiment [10] was 10.6 upbm affinity estimate (log intensity, higher = more binding, comparable within an allelic series); in experiment [11] it was 10.6 upbm affinity estimate (log intensity, higher = more binding, comparable within an allelic series).
Consider CCCGCAAG, for which the binding signal was 8.42 upbm affinity estimate (log intensity, higher = more binding, comparable within an allelic series) in experiment [1]; 8.44 upbm affinity estimate (log intensity, higher = more binding, comparable within an allelic series) in experiment [3]; 7.91 upbm affinity estimate (log intensity, higher = more binding, comparable within an allelic series) in [12]; 8.51 upbm affinity estimate (log intensity, higher = more binding, comparable within an allelic series) in experiment [5].
Take CCGCAGCC: the binding signal in experiment [1] is 8.52 upbm affinity estimate (log intensity, higher = more binding, comparable within an allelic series); in [3], 8.38 upbm affinity estimate (log intensity, higher = more binding, comparable within an allelic series); in experiment [13], 9.47 upbm affinity estimate (log intensity, higher = more binding, comparable within an allelic series); in experiment [7], 9.38 upbm affinity estimate (log intensity, higher = more binding, comparable within an allelic series); in experiment [8], 9.33 upbm affinity estimate (log intensity, higher = more binding, comparable within an allelic series); in [14], 9.43 upbm affinity estimate (log intensity, higher = more binding, comparable within an allelic series). In addition, the binding signal in [15] is 6.67 upbm affinity estimate (log intensity, higher = more binding, comparable within an allelic series); in experiment [16], 6.75 upbm affinity estimate (log intensity, higher = more binding, comparable within an allelic series); in experiment [9], 9.43 upbm affinity estimate (log intensity, higher = more binding, comparable within an allelic series); in [5] it was 8.47 upbm affinity estimate (log intensity, higher = more binding, comparable within an allelic series); in [17], 6.52 upbm affinity estimate (log intensity, higher = more binding, comparable within an allelic series); in experiment [18] it was 9.45 upbm affinity estimate (log intensity, higher = more binding, comparable within an allelic series).
As for CACGCCTC, the binding signal in experiment [1] was 8.36 upbm affinity estimate (log intensity, higher = more binding, comparable within an allelic series); in [3], 8.42 upbm affinity estimate (log intensity, higher = more binding, comparable within an allelic series); in experiment [5] it was 8.39 upbm affinity estimate (log intensity, higher = more binding, comparable within an allelic series).
On to AAGTTATC, for which the binding signal in experiment [1] was 9.1 upbm affinity estimate (log intensity, higher = more binding, comparable within an allelic series); in experiment [3], 9.66 upbm affinity estimate (log intensity, higher = more binding, comparable within an allelic series).
Regarding CGCGCCCC, the binding signal was 8.45 upbm affinity estimate (log intensity, higher = more binding, comparable within an allelic series) in [1]; 7.42 upbm affinity estimate (log intensity, higher = more binding, comparable within an allelic series) in experiment [19]; 8.02 upbm affinity estimate (log intensity, higher = more binding, comparable within an allelic series) in experiment [3]; 10.1 upbm affinity estimate (log intensity, higher = more binding, comparable within an allelic series) in [20]; 7.05 upbm affinity estimate (log intensity, higher = more binding, comparable within an allelic series) in [21]; 8.34 upbm affinity estimate (log intensity, higher = more binding, comparable within an allelic series) in [5]. In addition, the binding signal is 6.95 upbm affinity estimate (log intensity, higher = more binding, comparable within an allelic series) in experiment [22]; 10.2 upbm affinity estimate (log intensity, higher = more binding, comparable within an allelic series) in experiment [23]; 7.21 upbm affinity estimate (log intensity, higher = more binding, comparable within an allelic series) in experiment [24]; 7.04 upbm affinity estimate (log intensity, higher = more binding, comparable within an allelic series) in experiment [25].
On to CCTGCTCG, for which the binding signal was 8.58 upbm affinity estimate (log intensity, higher = more binding, comparable within an allelic series) in [1]; 8.34 upbm affinity estimate (log intensity, higher = more binding, comparable within an allelic series) in experiment [3]; 9.56 upbm affinity estimate (log intensity, higher = more binding, comparable within an allelic series) in [13]; 9.58 upbm affinity estimate (log intensity, higher = more binding, comparable within an allelic series) in experiment [14]; 8.42 upbm affinity estimate (log intensity, higher = more binding, comparable within an allelic series) in [5]; 9.61 upbm affinity estimate (log intensity, higher = more binding, comparable within an allelic series) in experiment [18].
On to CGCCCAGA, for which the binding signal in experiment [1] is 8.62 upbm affinity estimate (log intensity, higher = more binding, comparable within an allelic series); in experiment [3] it was 8.59 upbm affinity estimate (log intensity, higher = more binding, comparable within an allelic series); in experiment [21], 7.13 upbm affinity estimate (log intensity, higher = more binding, comparable within an allelic series); in [5], 8.62 upbm affinity estimate (log intensity, higher = more binding, comparable within an allelic series); in experiment [22], 7.22 upbm affinity estimate (log intensity, higher = more binding, comparable within an allelic series); in [25] it was 7.49 upbm affinity estimate (log intensity, higher = more binding, comparable within an allelic series).
In the case of ACCGGGGA, the binding signal in [1] was 8.44 upbm affinity estimate (log intensity, higher = more binding, comparable within an allelic series); in experiment [3] it was 8.19 upbm affinity estimate (log intensity, higher = more binding, comparable within an allelic series); in experiment [13], 9.45 upbm affinity estimate (log intensity, higher = more binding, comparable within an allelic series); in experiment [14] it was 9.39 upbm affinity estimate (log intensity, higher = more binding, comparable within an allelic series); in experiment [5], 8.23 upbm affinity estimate (log intensity, higher = more binding, comparable within an allelic series); in experiment [18], 9.41 upbm affinity estimate (log intensity, higher = more binding, comparable within an allelic series).
